Screening results (PubChem)
Many of the other results were omitted from the sample, so hits are more common in it than they were.
RmlCD inh 1536 = blocks M. tuberculosis RmlC and RmlD coupled enzymes. P9WH09+P9WH11. RmlC+RmlD coupled enzyme assay, percent inhibition; primary screen in compound mixtures. 160,000 compounds, 0.03% hits. inhibition, % at 3.6 µM. AID 1533; in the data active = inhibition mostly above about 34%, no sharp cut-off
Target sequence (P9WH09 whole entry, looked up): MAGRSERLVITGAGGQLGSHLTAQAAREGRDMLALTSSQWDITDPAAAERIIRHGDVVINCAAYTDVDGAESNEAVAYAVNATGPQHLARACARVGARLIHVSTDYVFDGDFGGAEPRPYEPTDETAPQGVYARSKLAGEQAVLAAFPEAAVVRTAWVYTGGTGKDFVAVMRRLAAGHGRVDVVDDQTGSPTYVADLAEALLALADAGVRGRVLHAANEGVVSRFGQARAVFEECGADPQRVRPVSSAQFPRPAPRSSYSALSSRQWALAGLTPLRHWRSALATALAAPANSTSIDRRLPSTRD
Target sequence (P9WH11 whole entry, looked up): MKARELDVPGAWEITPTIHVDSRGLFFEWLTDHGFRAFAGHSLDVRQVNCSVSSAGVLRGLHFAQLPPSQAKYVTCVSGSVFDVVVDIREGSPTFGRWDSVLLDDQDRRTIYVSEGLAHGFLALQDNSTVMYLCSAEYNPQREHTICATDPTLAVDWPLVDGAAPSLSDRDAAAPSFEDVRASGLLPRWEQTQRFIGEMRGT
YopH PTP inh = YopH (Yersinia) phosphatase inhibition; fluorescence Ex485/Em525; inhibition, % (test concentration not listed); 140,000 compounds, 0.16% hits; AID 898; in the data active = inhibition above about 50%
An asterisk follows results filed as active.

What do the screens show for `Cc1ccc(S(=O)(=O)/N=C2/C=C(Sc3ncn[nH]3)C(=O)c3ccccc32)cc1`?
YopH PTP inh: 99.6*

How did Cc1ccc(-c2cn3nc(C)c(C)nc3n2)cc1 do in these assays?
YopH PTP inh: -17.6

How did O=c1[nH]c(/C=C/c2ccc(Br)cc2)nc2c1cnn2-c1ccccc1 do in these assays?
RmlCD inh 1536: -6.5

How did Fc1ccc(-c2nc(-c3cnccn3)no2)c(Cl)c1 do in these assays?
RmlCD inh 1536: 7.7

What do the screens show for `CC(C)c1ccc(S(=O)(=O)/N=C2/C=C(Sc3ncn[nH]3)C(=O)c3ccccc32)cc1`?
RmlCD inh 1536: -14.6; YopH PTP inh: 100.6*

Results for CCOc1cc(C(=O)Nc2ccccc2F)cc(Br)c1OCC ?
RmlCD inh 1536: 5.9; YopH PTP inh: -4.7

How did CC(=O)[C@@H]1[C@@H]2C(=O)N(c3ccc(F)c(Cl)c3)C(=O)[C@@H]2C2c3ccccc3C=CN21 (some centres not stated) do in these assays?
YopH PTP inh: 70.6*

What do the screens show for `COc1ccccc1OCC(=O)NNC(=O)C(=O)N1CCCC1`?
RmlCD inh 1536: -3.5; YopH PTP inh: -23.5

How did COC(=O)c1[nH]c2cccc(OC)c2c1NC(=O)C(C)N1CCC(C)CC1 (configuration not stated) do in these assays?
RmlCD inh 1536: -86.9; YopH PTP inh: -14.2

How did O=c1ccc(Cl)cn1Cc1ccccc1F do in these assays?
YopH PTP inh: -8.3

What do the screens show for `COc1ccc(N2CSC3=C(C#N)C(c4ccc(OC)c(OC)c4)CC(=O)N3C2)c(OC)c1` (configuration not stated)?
YopH PTP inh: 59.9*

What do the screens show for `CCOc1ccc(S(=O)(=O)Nc2ccc(O)c(Sc3ncn[nH]3)c2)cc1`?
RmlCD inh 1536: 4.6; YopH PTP inh: -24.5

Results for CC1Cn2c(nc(=O)c3c2NCN(CCc2ccccc2)C3)S1 (configuration not stated) ?
RmlCD inh 1536: 1.3

Results for O=c1cc(CN2CCN(c3cccc(C(F)(F)F)c3)CC2)nc2sccn12 ?
RmlCD inh 1536: -9.2

How did O=C(CN1CCCC1)N1CCCc2c1c(=O)oc1ccc(OCc3ccccc3)cc21 do in these assays?
RmlCD inh 1536: -7.6; YopH PTP inh: -37.4

What do the screens show for `Cc1ccc(N2C(=O)C3ON(c4ccccc4)C(CC(C)C)C3C2=O)cc1` (configuration not stated)?
RmlCD inh 1536: -13.1

What do the screens show for `Cc1ccc(S(=O)(=O)NC(CC(C)C)C(=O)Oc2ccc3c4c(c(=O)oc3c2)CCC4)cc1` (configuration not stated)?
RmlCD inh 1536: 7.0; YopH PTP inh: -18.9

Results for O=C(c1cccs1)c1no[n+]([O-])c1C(=O)c1cccs1 ?
YopH PTP inh: 86.8*

Results for NS(=O)(=O)c1ccc(CCNC(=O)/C=C/c2ccccc2[N+](=O)[O-])cc1 ?
RmlCD inh 1536: 70.3

Results for COc1ccc(C2CC(=O)N3CN(c4ccc(C)c(Cl)c4)CSC3=C2C#N)cc1OC (configuration not stated) ?
RmlCD inh 1536: 7.0; YopH PTP inh: -36.5

What do the screens show for `CC1(C)Cc2c(sc(NC(=O)C3CC(Cl)=CCC3C(=O)O)c2C#N)CO1` (configuration not stated)?
RmlCD inh 1536: 7.1

What do the screens show for `Cc1cc(C)c2ccc(=O)n(CC(=O)N/N=C/c3ccccc3Cl)c2n1`?
RmlCD inh 1536: 14.0

What do the screens show for `O=C(O)CCN1Cc2ccccc2C1=O`?
RmlCD inh 1536: 4.5; YopH PTP inh: -0.6

How did CN(C)CC(C)(C)CNS(=O)(=O)c1ccc(OC(F)(F)F)cc1 do in these assays?
RmlCD inh 1536: -4.7

Results for CCOC(=O)c1c(O)cc(C)[nH]c1=O ?
RmlCD inh 1536: -7.3

What do the screens show for `O=C(NC(Cc1c[nH]c2ccccc12)c1nnc2n1CCCCC2)c1cccs1` (configuration not stated)?
YopH PTP inh: 55.4*

What do the screens show for `CCc1ccc(C2CC(=O)N3CN(c4ccccc4)CSC3=C2C#N)cc1` (configuration not stated)?
RmlCD inh 1536: 6.9; YopH PTP inh: -21.1

Results for CC[C@@H](NS(=O)(=O)c1ccc(C)cc1)C(=O)Oc1ccc2c3c(c(=O)oc2c1)CCC3 ?
RmlCD inh 1536: 45.5*; YopH PTP inh: 1.7

Results for CC(=O)[C@@H]1[C@@H]2C(=O)N(C3CCCCC3)C(=O)[C@@H]2C2c3ccccc3C=CN21 (some centres not stated) ?
RmlCD inh 1536: 2.5; YopH PTP inh: 6.4

How did O=C(CCNC(=O)OCc1ccccc1)NC1CCCCCC1 do in these assays?
YopH PTP inh: -7.0

Results for O=C1C(Nc2ccccc2)=C/C(=N/S(=O)(=O)c2cccs2)c2ccccc21 ?
RmlCD inh 1536: 5.2; YopH PTP inh: -12.8

How did CCn1c(SCC(=O)Nc2nccc(C)n2)nc2ccccc21 do in these assays?
RmlCD inh 1536: 7.4

Results for CN(Cc1ccccc1)C(=O)[C@H]1CCC(=O)N1Cc1ccco1 ?
YopH PTP inh: -7.9

How did CCNC(=O)c1cc2c(=O)n3cccc(C)c3nc2n(Cc2ccc(C)cc2)c1=N do in these assays?
RmlCD inh 1536: 56.5*; YopH PTP inh: -30.5

Results for O=C(OCc1ccccc1)C1CCCN1C(=O)c1ccccc1[N+](=O)[O-] (configuration not stated) ?
YopH PTP inh: 6.5

Results for COc1ccc2cc(-c3cc(C(=O)OCC(=O)NC4CCS(=O)(=O)C4)c4ccccc4n3)ccc2c1 (configuration not stated) ?
RmlCD inh 1536: -7.8; YopH PTP inh: 97.0*

How did CCN(CC)CCOC(=O)/C=C/c1ccccc1OC do in these assays?
RmlCD inh 1536: -6.8; YopH PTP inh: -31.7

How did O=C(CCC1CCCC1)N1CCC(N2CCCCCC2)CC1 do in these assays?
RmlCD inh 1536: -16.2; YopH PTP inh: -15.5

What do the screens show for `C#CCn1cc(C=C2C(=O)c3ccccc3C2=O)c2ccccc21`?
RmlCD inh 1536: 24.6; YopH PTP inh: 50.8*

What do the screens show for `CCN(CC)S(=O)(=O)c1ccc(NN=c2c(=O)c3ccccc3c2=O)cc1`?
RmlCD inh 1536: 2.0

What do the screens show for `O=C(N1CCN(c2ccccc2)CC1)C1(c2cccs2)CCOCC1`?
RmlCD inh 1536: 20.8; YopH PTP inh: -12.9

What do the screens show for `CC(C)Cn1c2c(c(O)c(C(=O)Nc3nc4ccccc4s3)c1=O)CCCC2`?
RmlCD inh 1536: 82.1*

What do the screens show for `Cc1cccn2c(=O)c3cc(C(=O)NC(C)C)c(=N)n(Cc4ccncc4)c3nc12`?
RmlCD inh 1536: 6.4; YopH PTP inh: -34.2

What do the screens show for `CCCCn1c(N)c(C(=S)NC(=O)CC(C)(C)C)c(=O)n(C)c1=O`?
RmlCD inh 1536: 105.7; YopH PTP inh: -40.9

What do the screens show for `CCN(CC)c1ccc(C=Nc2ccccc2)c(O)c1`?
YopH PTP inh: 51.8*

Results for CCC(=O)N1Cc2ccccc2-c2ccccc2C1=O ?
YopH PTP inh: 51.6*

What do the screens show for `CN1c2ccsc2C(O)=C(C(=S)Nc2ccc(F)c(Cl)c2)S1(=O)=O`?
YopH PTP inh: 17.9

What do the screens show for `Cc1ccc(NC(=O)c2ccnc(C(C)(C)C)c2)cc1`?
YopH PTP inh: 68.3*

How did Cc1ccc(C)c(N2CCN(C(=O)CCCN3C(=S)NC(C)(C)CC3C)CC2)c1 (configuration not stated) do in these assays?
RmlCD inh 1536: -49.2; YopH PTP inh: -23.2

What do the screens show for `Nc1c(NCc2ccccc2F)c(=O)[nH]c(=O)n1Cc1ccccc1`?
RmlCD inh 1536: 11.4; YopH PTP inh: 64.0*

Results for CCc1cc[n+](C2=C([O-])c3ccccc3C(=O)/C2=N\S(=O)(=O)c2cccs2)cc1 ?
RmlCD inh 1536: 3.9; YopH PTP inh: 68.5*

Results for CCN(CC)c1ccc(C=Nc2cc(C)cc(C)c2)c(O)c1 ?
RmlCD inh 1536: -12.2; YopH PTP inh: -28.4

How did CCN(CC(=O)NC1CCS(=O)(=O)C1)S(=O)(=O)c1ccc(C)c(C)c1 (configuration not stated) do in these assays?
RmlCD inh 1536: -14.1; YopH PTP inh: -27.1
